This passage reports Potency and max response results from PubChem BioAssay (NCATS).

Assay [1] has as its system PC26. Kind of assay: qHTS profiling for inhibitors of Plasmodium falciparum proliferation (AID 504749). Also: potency is read from the fitted curve at half-maximal effect. The note with it: P. falciparum in erythrocytes, SYBR Green DNA, 72 h; series mostly up to 28.7 µM. An outline of the steps:
(§1)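 P. falciparum-infected erythrocytes (0.3% parasitemia, 2.5% hematocrit final) were exposed to compounds for 72 h at 37 C in 5% CO2, then lysed with SYBR Green buffer overnight at room temperature; parasite DNA fluorescence was normalized to artemisinin and DMSO controls.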

In assay [2] the test system is PC49. The description is as above. To be noted: P. falciparum in erythrocytes, SYBR Green DNA, 72 h; series mostly up to 28.7 µM. The essentials: as §1
Assay [3] relates to SC27B. The assay is described as above. The note with it: P. falciparum in erythrocytes, SYBR Green DNA, 72 h; series mostly up to 28.7 µM. An outline of the steps: as §1
Assay [4] deals with TAB109. The assay is described as above. The note with it: P. falciparum in erythrocytes, SYBR Green DNA, 72 h; series mostly up to 28.7 µM. An outline of the steps:
as §1

The test system of assay [5] is TAB113. Described as above. To be noted: P. falciparum in erythrocytes, SYBR Green DNA, 72 h; series mostly up to 28.7 µM. The essentials:
as §1

Assay [6] relates to TAB165. The description is as above. To be noted: P. falciparum in erythrocytes, SYBR Green DNA, 72 h; series mostly up to 28.7 µM. An outline of the steps:
as §1

Assay [7] has as its system W2. The description is as above. The note with it: P. falciparum in erythrocytes, SYBR Green DNA, 72 h; series mostly up to 28.7 µM. An outline of the steps: as §1
Assay [8] relates to KB-3-1. As to the kind of experiment: Cytotoxic Profiling of Annotated Libraries Using Quantitative High-Throughput Screening (AID 1296008). Also: % is scaled to controls: 0 for no effect and ±100 for the full control effect. To be noted: Five cell lines viability, CellTiter-Glo ATP luminescence, 48-72 h; max response: hits give low values. The essentials: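 Compounds were pin-transferred onto cells and incubated 48 or 72 hr at 37 degree Celsius, 95% humidity. CellTiter-Glo was added, plates sat 10 min at room temperature, then ATP-coupled luminescence was imaged as the viability read-out.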
(Cellular ATP, detected with luciferase, serves as a proxy for viable cell number.)

Where “and” joins values, the source holds several entries; their conditions need not be identical. Equal entries are not always repeated. Records with an inconclusive call do not appear. A number with no mark means an inactive call. Calls of active or inactive are those of the source. Calls follow the shape of the dose curve; as a rule, active = well fitted inhibition curve with a large enough effect; inconclusive = small, poorly fitted or top-dose-only effect; inactive = flat fitted curve, though single readings scatter.
Also: nearly all actives have a fitted effect of over 60% in size.

Take `[O]=[Cd]`: the Potency result in assay [1], in assay [2], in assay [3], in assay [4], in assay [5] and in assay [6] was “inactive” throughout. Moreover, in assay [7], the Potency entry was “inactive”. Moreover, in assay [8], the max response is -8.4%.
For the compound `O=C(OCCN1CCCCC1)C(O)(c1ccccc1)c1ccccc1`, the Potency result in assay [1], in assay [2], in assay [3], in assay [4], in assay [5] and in assay [6] was “inactive” throughout. Further, in assay [7], the Potency entry was “inactive”. In assay [8], the max response was 1.68%.
For `CC(=O)OC1CN2CCC1CC2` (configuration not stated), the Potency result in assay [1], in assay [2], in assay [3], in assay [4], in assay [5] and in assay [6] was “inactive” throughout. The Potency entry in assay [7] is “inactive”. For the same compound, in assay [8], the max response is 4.86%.
Regarding `COC1=CC=C2[C@H]3Cc4ccc(OC)c5c4[C@@]2(CCN3C)[C@H]1O5`, the Potency entry in assay [1], in assay [2], in assay [3], in assay [4], in assay [5] and in assay [6] was “inactive” in each case. For the same compound, the max response in assay [8] is 16.1% and -9.66%.
`CC(N)Cc1ccc(O)cc1` (configuration not stated): the Potency entry in assay [1], in assay [2], in assay [3], in assay [4], in assay [5] and in assay [6] was “inactive” in each case. The Potency entry in assay [7] was “inactive”. Besides, in assay [8], the max response is -5.37%.
Turning to `[O]=[Cr](=[O])([OH])[O][Cr](=[O])(=[O])[OH]`, the Potency entry in assay [1], in assay [2], in assay [3], in assay [4], in assay [5] and in assay [6] was “inactive” each time. Further, the Potency entry in assay [7] was “inactive”. In addition, the max response in assay [8] is -23.8% and 6.69%.
Turning to `ClC=C(Cl)Cl`, the Potency entry in assay [1], in assay [2], in assay [3], in assay [4], in assay [5] and in assay [6] was “inactive” each time. The Potency result in assay [7] is “inactive”. Moreover, the max response in assay [8] was -14.2%.
As to `CC[N+](C)(CC)CCOC(=O)C(O)(c1ccccc1)c1ccccc1`, the Potency result in assay [1], in assay [2], in assay [3], in assay [4], in assay [5] and in assay [6] was “inactive” throughout. In assay [7], the Potency entry was “inactive”. Further, the max response in assay [8] was -0.181%.
Regarding `O=C(NCNC(=O)NC1C(=O)NC(=O)N1CO)NC1C(=O)NC(=O)N1CO` (configuration not stated), the Potency entry in assay [1], in assay [2], in assay [3], in assay [4], in assay [5] and in assay [6] was “inactive” throughout. In addition, the Potency result in assay [7] is “inactive”. Further, in assay [8], the max response was 2.87%.
For `CCCCNCC(O)c1ccc(O)cc1` (configuration not stated), the Potency result in assay [1], in assay [2], in assay [3], in assay [4], in assay [5] and in assay [6] was “inactive” throughout. Moreover, the Potency entry in assay [7] was “inactive”. Moreover, the max response in assay [8] is 13.7%.
Turning to `O[C@H]1[C@H]2[C@H](O)CCCN2C[C@H]1O`, the Potency result in assay [1], in assay [2], in assay [3], in assay [4], in assay [5] and in assay [6] was “inactive” throughout. Further, the Potency entry in assay [7] was “inactive”. Besides, in assay [8], the max response is -14%.
Regarding `S=C=S`, the Potency result in assay [1], in assay [2], in assay [3], in assay [4], in assay [5] and in assay [6] was “inactive” in each case. Further, the Potency entry in assay [7] is “inactive”. In assay [8], the max response is -1.39%.
For `CCNC(C)Cc1cccc(C(F)(F)F)c1` (configuration not stated), the Potency result in assay [1], in assay [2], in assay [3], in assay [4], in assay [5] and in assay [6] was “inactive” throughout. In assay [8], the max response is 20.4%.
With `Cn1sc(Cl)cc1=O`, the Potency result in assay [1], in assay [2], in assay [3], in assay [4], in assay [5] and in assay [6] was “inactive” throughout. In addition, in assay [7], the Potency entry was “inactive”. For the same compound, the max response in assay [8] was -13.7%.
Take `N#CN`: the Potency entry in assay [1], in assay [2], in assay [3], in assay [4], in assay [5] and in assay [6] was “inactive” each time. Besides, the Potency entry in assay [7] is “inactive”. The max response in assay [8] was -5.54%.
For the compound `Clc1ccccc1Cl`, the Potency result in assay [1], in assay [2], in assay [3], in assay [4], in assay [5] and in assay [6] was “inactive” each time. In assay [7], the Potency entry was “inactive”. Further, in assay [8], the max response is 4.39%.
On to `O=C1CCCCC1CN1CCCCC1` (configuration not stated), for which the Potency entry in assay [1], in assay [2], in assay [3], in assay [4], in assay [5] and in assay [6] was “inactive” each time. For the same compound, in assay [7], the Potency result was “inactive”. Further, the max response in assay [8] is 4.12%.
As for `S=C(S)N1CCNCC1`, the Potency result in assay [1], in assay [2], in assay [3], in assay [4], in assay [5] and in assay [6] was “inactive” in each case. The Potency entry in assay [7] is “inactive”. For the same compound, the max response in assay [8] was 7.2%.
For the compound `O=C1CN(O)C(c2ccccc2)=c2cc(Cl)ccc2=N1`, the Potency result in assay [1], in assay [2], in assay [3], in assay [4], in assay [5] and in assay [6] was “inactive” in each case. Moreover, in assay [7], the Potency entry is “inactive”. For the same compound, the max response in assay [8] was -7.95%.
On to `O=S(=O)(O)c1cc(O)ccc1O`, for which the Potency result in assay [1], in assay [2], in assay [3], in assay [4], in assay [5] and in assay [6] was “inactive” each time. The Potency result in assay [7] was “inactive”. Moreover, the max response in assay [8] was 6.29%.
For `CC(Cc1ccccc1)NC=O` (configuration not stated), the Potency entry in assay [1], in assay [2], in assay [3], in assay [4], in assay [5] and in assay [6] was “inactive” in each case. In assay [7], the Potency entry is “inactive”. Moreover, in assay [8], the max response is 2%.
`CNC1(c2ccccc2Cl)CCCCC1=O` (configuration not stated): the Potency entry in assay [1], in assay [2], in assay [3], in assay [4], in assay [5] and in assay [6] was “inactive” in each case. Besides, the Potency in assay [7] is 4.78 µM (active). In addition, in assay [8], the max response was 3.79% and -7.59%.
For the compound `N#CC1(N2CCCCC2)CCCCC1`, the Potency entry in assay [1], in assay [2], in assay [3], in assay [4], in assay [5] and in assay [6] was “inactive” throughout. In assay [7], the Potency result is “inactive”. For the same compound, in assay [8], the max response was 9.38%.
